# Test results from PubChem BioAssay (Tox21).
# Records with an inconclusive call do not appear. Calls of active or inactive are those of the source. Calls come from the whole dose curve; as a rule, active = well fitted cell-killing curve with a large enough effect in the repeat runs; inconclusive = weak or mixed curves, or effect the other way; inactive = no such curve, though single readings can be large or run the other way.
# Assay: qHTS assay to identify small molecule antagonists of the peroxisome proliferator-activated receptor gamma (PPARg) signaling pathway - cell viability counter screen (AID 743194); note: nearly all actives have a fitted effect of over 55% in size
# Conditions: PPARg-bla HEK293H viability, CellTiter-Glo luminescence, 17 h, co-treated with 50 nM rosiglitazone; series mostly up to 62.6 µM; activity change, negative = cytotoxicity: at the top concentration
# Text: U.S. Tox21 Program National Center for Advancing Translational Sciences [NCATS] NIH Chemical Genomics Center [NCGC] U.S. Environmental Protection Agency [EPA] National Institutes of Environmental Health Sciences [NIEHS] National Toxicology Program [NTP] U.S. Food and Drug Administration [FDA] Tox21 Assay Overview: The peroxisome proliferator-activated receptors (PPARs) are lipid-activated transcription factors of the nuclear receptor superfamily with three distinct subtypes namely PPAR alpha, PPAR delta (also called PPAR beta) and PPAR gamma (PPARg). All these subtypes heterodimerize with Retinoid X receptor (RXR) and these heterodimers regulate transcription of various genes. PPAR-gamma receptor (glitazone receptor) is involved in the regulation of glucose and lipid metabolism. To identify the compounds that activate PPAR-gamma signaling, GeneBLAzer PPAR gamma UAS-bla HEK293H cell line (Invitrogen, Carlsbad, CA, USA) containing a beta-lactamase reporter gene under the control of an Upstream Activator Sequence (UAS) was used to screen the Tox21 compound library. The cytotoxicity of the Tox21 compound library against the PPARg-bla cell line was tested in parallel by measuring the cell viability using CellTiter-Glo assay in the same wells.
# Tox21 Assay Protocol Summary: PPARg-bla cells were dispensed at 3000 cells/5uL/well in 1536-well black wall/clear bottom plates using a Multidrop Combi (Thermo Fisher Scientific, Waltham, MA) dispenser. After the assay plates were incubated at 37 C and 5% CO2 for 5 h, 23 nL of compounds dissolved in DMSO, positive controls or DMSO only was transferred to the assay plate by a Pintool station (Kalypsys, San Diego, CA), followed by addition of 1ul Rosiglitazone (50 nM, final concentration in the wells). The assay plates were incubated at 37 C for 17 h, and then 1 uL of LiveBLAzerTM B/G FRET substrate was added using a Bioraptr Flying Reagent Dispenser (FRD) workstation (Beckman Coulter, Indianapolis, IN, USA). The assay plates were incubated at room temperature for 1 h and fluorescence intensity was measured by an Envision plate reader (PerkinElmer, Shelton, CT). For cell viability readout that measures cytotoxicity, 4 ul/well of CellTiter-Glo reagent was added into the assay plates using a Flying Reagent Dispenser. After 30 min incubation at room temperature, the luminescence intensity in the plates was measured using a ViewLux plate reader (PerkinElmer).
# % is set by controls: 0 for no effect and ±100 for the full control effect.
Structure (SMILES),"activity change, negative = cytotoxicity",outcome
Oc1ccc(C2CNCCc3c2cc(O)c(O)c3Cl)cc1 (stereo not given),20.9% (inactive),
C=C[Si](OC(=C)C)(OC(=C)C)OC(=C)C,3.79% (inactive),
Cc1cnc(NS(=O)(=O)c2ccc(N)cc2)nc1,-15.2% (inactive),
CN(C)CCCSc1ccccc1NC(=O)/C=C/c1ccccc1,11.2% (inactive),
Cc1cc(O)cc2c1O[C@](C)(CCC[C@H](C)CCC[C@H](C)CCCC(C)C)CC2,9.55% (inactive),
Cc1c(NC(C)C)c(=O)n(-c2ccccc2)n1C,2.25% (inactive),
COCCCOCCCOC,19.5% (inactive),
N=c1nc(N2CCCCC2)cc(N)n1O,16.7% (inactive),
Cc1sccc1Br,1.38% (inactive),
CCc1nccnc1CC,-0.454% [at 29.1 µM] (inactive),
Nc1c2c(nc3ccccc13)CCCC2O (stereo not given),1.5% (inactive),
NCCc1cnc[nH]1,8.9% (inactive),
Cc1c(O)cccc1O,0.847% [at 81.1 µM] (inactive),
N=C(N)c1ccc2cc(OC(=O)c3ccc(N=C(N)N)cc3)ccc2c1,-16.8% (inactive),
Cc1nc2c([nH]1)c(=O)n(C)c(=O)n2Cc1ccco1,8.89% (inactive),
OCCCC1CCCCC1,3.43% (inactive),
N[C@@H](C(=O)N[C@@H]1C(=O)N2C(C(=O)O)=C(Cl)CS[C@H]12)c1ccccc1,0.956% [at 13.2 µM] (inactive),
O=C(O)CN(CCOCCOCCN(CC(=O)O)CC(=O)O)CC(=O)O,11.4% [at 0.55 µM] (inactive),
N=C(N)c1ccc(OCCCOc2ccc(C(=N)N)cc2)cc1,11.1% (inactive),
CC(C)(C)NCCNC(C)(C)C,6.21% (inactive),

Structure (SMILES),"activity change, negative = cytotoxicity",outcome
CCC(=O)OC(C)c1ccccc1 (stereo not given),3.92% (inactive),
COc1cc(C(=O)N2CCCCCCC2)cc(OC)c1OC,-3.24% (inactive),
CCCCOCCOCCOCCCC,21.6% (inactive),
N[C@H]1CN(c2c(F)cc3c(=O)c(C(=O)O)cn(C4C[C@H]4F)c3c2Cl)CC12CC2 (stereo not given in full),9.96% (inactive),
OC[C@]1(O)OC[C@@H](O)[C@H](O)[C@@H]1O,,inactive
CCO/C([O-])=N/c1c[n+](N2CCOCC2)no1,0.957% (inactive),
CC(=O)CC(C)(C)C1CCCCC1,-7.74% (inactive),
O=C(O)COc1nn(Cc2ccccc2)c2ccccc12,29.6% (inactive),
CCOC(=O)C(=O)OCC,8.46% (inactive),
C[C@@H]1CCN(C(=O)[C@H](CCCN=C(N)N)NS(=O)(=O)c2cccc3c2NC[C@H](C)C3)[C@@H](C(=O)O)C1,1.57% (inactive),
COC(=O)CC(C)=O,2.87% (inactive),
CN1CC(=O)NC1=N,15.2% (inactive),
NC(=O)COCCN1CCN(C(c2ccccc2)c2ccc(Cl)cc2)CC1 (stereo not given),-9.83% (inactive),
COC(=O)NN,-9.94% [at 81.1 µM] (inactive),
CC1(C)C(O)C(C)(C)C1O (stereo not given),-17.7% (inactive),
CCCc1cc(C(N)=S)ccn1,15.4% (inactive),
C[C@H](NC(CCc1ccccc1)C(=O)O)C(=O)N1CCC[C@H]1C(=O)O (stereo not given in full),-3.38% (inactive),
COc1nc(N)nc2c1ncn2[C@@H]1O[C@H](CO)[C@@H](O)[C@@H]1O,6.81% (inactive),
COC(=O)CCSCCC(=O)OC,2.68% (inactive),
COC(=O)c1cc(C(=O)OC)cc(S(=O)(=O)O)c1,14.8% (inactive),
